Holding throughout (assay): DAPPL (digital affinity profiling via proximity ligation, sequencing); 10 mM Tris-HCl pH 7.5, 50 mM NaCl, 1 mM DTT, 4% glycerol, room temperature, 30 min; GST-TFs on glutathione beads, 16-mer random dsDNA library, 0.1% formaldehyde crosslink after washing; high values mean tight binding
Common to all, as to conditions: protein: recombinant; tags: N-terminal GST; dsDNA, one strand shown

One assay addresses T1, ELK1 (Homo sapiens, UniProt P19419 1-428).
T1 sequence: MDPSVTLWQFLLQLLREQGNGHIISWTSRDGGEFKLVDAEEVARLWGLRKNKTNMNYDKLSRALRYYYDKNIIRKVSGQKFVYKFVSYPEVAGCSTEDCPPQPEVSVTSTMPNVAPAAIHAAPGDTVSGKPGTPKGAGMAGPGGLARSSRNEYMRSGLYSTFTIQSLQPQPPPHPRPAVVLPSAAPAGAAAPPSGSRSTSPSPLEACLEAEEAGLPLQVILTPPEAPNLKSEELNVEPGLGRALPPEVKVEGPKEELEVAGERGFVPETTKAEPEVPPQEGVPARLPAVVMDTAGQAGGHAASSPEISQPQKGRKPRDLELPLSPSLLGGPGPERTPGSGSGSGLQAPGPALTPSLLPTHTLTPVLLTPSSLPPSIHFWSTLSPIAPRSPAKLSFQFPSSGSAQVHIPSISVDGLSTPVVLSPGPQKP
The essentials:
(§1)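 GST fusions of human transcription factors were expressed in yeast and captured with glutathione beads. Once given DNA barcodes and pooled alongside a tag-only sample, they were incubated for 30 min at room temperature with 200 nmole of a random double-stranded 16-mer DNA library in Tris/NaCl/DTT/glycerol buffer, then washed, crosslinked (0.1% formaldehyde), proximity-ligated, PCR-amplified and sequenced on an Illumina NextSeq500. The binding signal of each hexamer is its read frequency for a factor divided by its frequency for the tag-only sample.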

In the next assay the target is T2, GABPA (Homo sapiens, UniProt Q06546 1-454).
T2 sequence: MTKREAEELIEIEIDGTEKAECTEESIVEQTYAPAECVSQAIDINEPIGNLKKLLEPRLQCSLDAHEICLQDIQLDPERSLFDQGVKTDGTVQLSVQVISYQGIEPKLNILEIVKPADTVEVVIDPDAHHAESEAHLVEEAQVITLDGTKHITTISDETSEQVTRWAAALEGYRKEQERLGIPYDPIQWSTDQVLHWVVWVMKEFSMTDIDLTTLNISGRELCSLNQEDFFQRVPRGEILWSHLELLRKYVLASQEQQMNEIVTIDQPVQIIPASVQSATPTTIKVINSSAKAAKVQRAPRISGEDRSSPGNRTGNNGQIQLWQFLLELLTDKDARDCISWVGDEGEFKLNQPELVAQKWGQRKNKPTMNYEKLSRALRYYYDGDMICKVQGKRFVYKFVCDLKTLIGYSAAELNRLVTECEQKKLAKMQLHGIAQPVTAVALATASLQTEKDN
An outline of the steps: as §1

In a further assay the target is SPIB (Homo sapiens, UniProt Q01892 1-262). The essentials:
as §1

For a further assay, the target named is ETV5 (Homo sapiens, UniProt P41161 1-510). The essentials: as §1
A further assay has as its target T3, ELK4 (Homo sapiens, UniProt P28324-2 1-405).
T3 sequence: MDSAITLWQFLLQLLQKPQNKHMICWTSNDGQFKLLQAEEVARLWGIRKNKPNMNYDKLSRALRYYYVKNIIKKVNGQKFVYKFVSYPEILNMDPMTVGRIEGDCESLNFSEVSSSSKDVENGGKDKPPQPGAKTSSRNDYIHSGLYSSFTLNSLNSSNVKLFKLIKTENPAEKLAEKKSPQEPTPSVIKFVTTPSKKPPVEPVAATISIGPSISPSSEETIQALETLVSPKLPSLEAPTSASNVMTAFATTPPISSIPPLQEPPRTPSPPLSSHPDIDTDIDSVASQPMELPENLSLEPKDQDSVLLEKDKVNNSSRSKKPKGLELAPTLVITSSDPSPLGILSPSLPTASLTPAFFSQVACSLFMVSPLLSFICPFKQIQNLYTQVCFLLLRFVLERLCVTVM
An outline of the steps: as §1

A further assay deals with T4, ETV2 (Homo sapiens, UniProt O00321 1-342).
T4 sequence: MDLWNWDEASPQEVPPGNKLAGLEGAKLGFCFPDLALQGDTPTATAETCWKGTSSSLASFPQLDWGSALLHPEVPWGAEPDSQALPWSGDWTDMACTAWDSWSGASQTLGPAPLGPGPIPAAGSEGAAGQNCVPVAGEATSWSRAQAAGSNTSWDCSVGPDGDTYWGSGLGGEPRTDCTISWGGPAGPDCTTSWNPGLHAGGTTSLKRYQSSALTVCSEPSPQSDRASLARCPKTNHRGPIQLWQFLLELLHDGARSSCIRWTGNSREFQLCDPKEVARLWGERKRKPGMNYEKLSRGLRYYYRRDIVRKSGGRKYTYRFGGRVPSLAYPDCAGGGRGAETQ
The essentials:
as §1

The target of a further assay is T5, ELF3 (Homo sapiens, UniProt P78545 1-371).
T5 sequence: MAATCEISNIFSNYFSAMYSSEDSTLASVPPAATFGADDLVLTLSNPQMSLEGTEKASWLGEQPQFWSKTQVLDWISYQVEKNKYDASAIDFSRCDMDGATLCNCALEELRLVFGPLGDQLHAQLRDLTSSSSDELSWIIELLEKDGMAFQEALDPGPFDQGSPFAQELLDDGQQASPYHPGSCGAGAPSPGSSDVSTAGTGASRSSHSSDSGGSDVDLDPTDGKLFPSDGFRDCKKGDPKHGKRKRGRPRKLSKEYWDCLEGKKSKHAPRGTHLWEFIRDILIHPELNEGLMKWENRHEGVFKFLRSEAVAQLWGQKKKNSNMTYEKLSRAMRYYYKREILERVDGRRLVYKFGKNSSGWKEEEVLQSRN
The essentials: as §1

For the next assay, the target named is ETV1 (Homo sapiens, UniProt P50549 1-477). The essentials:
as §1

Another assay concerns the target T6, ETV3L (Homo sapiens, UniProt Q6ZN32 1-361).
T6 sequence: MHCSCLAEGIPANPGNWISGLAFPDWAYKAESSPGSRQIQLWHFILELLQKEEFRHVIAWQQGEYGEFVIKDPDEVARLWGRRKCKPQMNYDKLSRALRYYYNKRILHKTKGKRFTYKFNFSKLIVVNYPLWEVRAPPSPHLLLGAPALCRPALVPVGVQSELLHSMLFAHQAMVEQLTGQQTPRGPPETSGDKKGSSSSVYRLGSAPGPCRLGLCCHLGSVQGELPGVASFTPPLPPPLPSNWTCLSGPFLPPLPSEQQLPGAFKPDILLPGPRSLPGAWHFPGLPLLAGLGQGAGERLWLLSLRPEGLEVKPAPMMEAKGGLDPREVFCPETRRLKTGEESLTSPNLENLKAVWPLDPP
The essentials: as §1

Another assay has as its target T7, ETS2 (Homo sapiens, UniProt P15036 1-469).
T7 sequence: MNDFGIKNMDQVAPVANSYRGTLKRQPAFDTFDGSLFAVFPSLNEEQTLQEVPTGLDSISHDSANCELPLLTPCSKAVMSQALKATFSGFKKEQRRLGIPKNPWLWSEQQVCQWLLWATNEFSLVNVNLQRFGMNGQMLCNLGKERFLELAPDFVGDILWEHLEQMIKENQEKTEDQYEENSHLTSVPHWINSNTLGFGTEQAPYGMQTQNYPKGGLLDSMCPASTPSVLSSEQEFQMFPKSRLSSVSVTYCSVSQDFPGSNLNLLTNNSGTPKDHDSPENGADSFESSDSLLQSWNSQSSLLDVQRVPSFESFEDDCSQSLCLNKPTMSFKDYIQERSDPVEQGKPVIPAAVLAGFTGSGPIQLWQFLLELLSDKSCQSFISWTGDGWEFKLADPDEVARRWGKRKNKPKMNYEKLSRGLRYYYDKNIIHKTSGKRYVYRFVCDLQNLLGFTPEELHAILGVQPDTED
An outline of the steps: as §1

The target in a further assay is T8, ETV7 (Homo sapiens, UniProt Q9Y603 1-341).
T8 sequence: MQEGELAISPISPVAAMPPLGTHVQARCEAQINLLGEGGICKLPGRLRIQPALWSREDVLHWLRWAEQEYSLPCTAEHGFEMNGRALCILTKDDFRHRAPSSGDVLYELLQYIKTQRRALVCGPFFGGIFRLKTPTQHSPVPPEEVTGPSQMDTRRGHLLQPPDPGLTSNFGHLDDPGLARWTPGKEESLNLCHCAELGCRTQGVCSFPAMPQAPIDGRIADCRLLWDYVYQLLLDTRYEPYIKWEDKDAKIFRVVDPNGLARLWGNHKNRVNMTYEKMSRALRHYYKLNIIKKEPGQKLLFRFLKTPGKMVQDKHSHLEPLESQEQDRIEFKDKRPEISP
An outline of the steps:
as §1

Another assay deals with T9, ETV3 (Homo sapiens, UniProt P41162-2 1-143).
T9 sequence: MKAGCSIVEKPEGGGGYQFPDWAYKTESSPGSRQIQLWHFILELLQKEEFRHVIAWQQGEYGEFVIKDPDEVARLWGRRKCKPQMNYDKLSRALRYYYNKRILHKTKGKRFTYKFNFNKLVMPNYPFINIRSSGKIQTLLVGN
The essentials:
as §1

For another assay, the target named is ETV6 (Homo sapiens, UniProt P41212 1-452). The essentials: as §1
Another assay has as its target ELF1 (Homo sapiens, UniProt P32519 1-619). The essentials:
as §1

The target in the next assay is T10, EHF (Homo sapiens, UniProt Q9NZC4 1-300).
T10 sequence: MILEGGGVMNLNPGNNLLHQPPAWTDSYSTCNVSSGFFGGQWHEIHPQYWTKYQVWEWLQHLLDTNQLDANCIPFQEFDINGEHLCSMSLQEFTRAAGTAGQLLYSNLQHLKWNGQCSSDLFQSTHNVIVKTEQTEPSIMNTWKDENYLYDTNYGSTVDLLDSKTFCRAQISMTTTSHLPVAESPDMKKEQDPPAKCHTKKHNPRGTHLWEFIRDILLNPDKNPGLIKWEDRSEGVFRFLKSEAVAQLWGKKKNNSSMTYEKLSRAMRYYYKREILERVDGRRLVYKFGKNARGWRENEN
An outline of the steps:
as §1

The target in the next assay is SPI1 (Homo sapiens, UniProt P17947 1-270). An outline of the steps: as §1
For the next assay, the target named is T11, FEV (Homo sapiens, UniProt Q99581 1-238).
T11 sequence: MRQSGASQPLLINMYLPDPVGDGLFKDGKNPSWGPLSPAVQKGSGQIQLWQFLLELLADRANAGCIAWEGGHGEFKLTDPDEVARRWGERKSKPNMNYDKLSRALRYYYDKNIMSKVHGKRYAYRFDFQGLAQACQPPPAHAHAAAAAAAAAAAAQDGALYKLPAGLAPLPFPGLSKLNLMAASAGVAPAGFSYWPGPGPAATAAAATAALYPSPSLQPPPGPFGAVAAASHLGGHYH
An outline of the steps: as §1

Sequence of ETV1 (P50549 whole entry): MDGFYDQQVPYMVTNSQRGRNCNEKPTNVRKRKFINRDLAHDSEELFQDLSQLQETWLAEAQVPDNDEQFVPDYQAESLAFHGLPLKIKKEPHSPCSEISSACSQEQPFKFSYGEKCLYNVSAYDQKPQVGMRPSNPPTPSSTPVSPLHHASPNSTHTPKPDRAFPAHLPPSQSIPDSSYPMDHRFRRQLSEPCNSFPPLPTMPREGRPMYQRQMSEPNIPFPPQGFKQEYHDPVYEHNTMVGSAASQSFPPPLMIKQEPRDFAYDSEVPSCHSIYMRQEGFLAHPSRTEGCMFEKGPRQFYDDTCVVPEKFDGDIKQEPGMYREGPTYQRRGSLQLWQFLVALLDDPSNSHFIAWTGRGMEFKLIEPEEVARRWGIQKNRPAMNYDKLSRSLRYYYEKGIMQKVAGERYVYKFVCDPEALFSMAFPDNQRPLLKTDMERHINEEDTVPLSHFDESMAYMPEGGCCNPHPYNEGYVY
Sequence of ETV5 (P41161 whole entry): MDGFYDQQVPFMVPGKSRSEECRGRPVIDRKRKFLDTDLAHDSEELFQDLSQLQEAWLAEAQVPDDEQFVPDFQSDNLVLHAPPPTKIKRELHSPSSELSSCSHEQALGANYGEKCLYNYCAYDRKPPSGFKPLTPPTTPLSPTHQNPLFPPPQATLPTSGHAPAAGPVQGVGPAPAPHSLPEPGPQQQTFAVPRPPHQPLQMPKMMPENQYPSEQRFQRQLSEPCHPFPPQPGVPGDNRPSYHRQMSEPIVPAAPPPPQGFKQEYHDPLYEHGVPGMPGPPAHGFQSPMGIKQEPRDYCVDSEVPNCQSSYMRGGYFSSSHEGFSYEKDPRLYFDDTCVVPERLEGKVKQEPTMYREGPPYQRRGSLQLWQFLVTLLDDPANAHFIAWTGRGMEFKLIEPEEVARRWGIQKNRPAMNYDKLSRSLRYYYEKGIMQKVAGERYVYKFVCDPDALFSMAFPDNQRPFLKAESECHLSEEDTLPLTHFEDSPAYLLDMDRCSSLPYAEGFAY
Sequence of ETV6 (P41212 whole entry): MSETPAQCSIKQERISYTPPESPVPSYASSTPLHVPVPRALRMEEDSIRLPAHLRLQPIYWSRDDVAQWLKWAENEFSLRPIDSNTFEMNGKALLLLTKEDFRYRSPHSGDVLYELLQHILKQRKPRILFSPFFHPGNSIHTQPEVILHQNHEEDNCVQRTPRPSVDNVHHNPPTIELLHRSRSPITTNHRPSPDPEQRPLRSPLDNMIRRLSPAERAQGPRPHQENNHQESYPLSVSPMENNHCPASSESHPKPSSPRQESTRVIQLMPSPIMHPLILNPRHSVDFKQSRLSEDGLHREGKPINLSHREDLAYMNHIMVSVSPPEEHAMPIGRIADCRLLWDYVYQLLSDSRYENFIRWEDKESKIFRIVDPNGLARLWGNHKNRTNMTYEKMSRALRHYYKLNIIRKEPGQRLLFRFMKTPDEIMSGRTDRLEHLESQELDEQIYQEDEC
Sequence of SPIB (Q01892 whole entry): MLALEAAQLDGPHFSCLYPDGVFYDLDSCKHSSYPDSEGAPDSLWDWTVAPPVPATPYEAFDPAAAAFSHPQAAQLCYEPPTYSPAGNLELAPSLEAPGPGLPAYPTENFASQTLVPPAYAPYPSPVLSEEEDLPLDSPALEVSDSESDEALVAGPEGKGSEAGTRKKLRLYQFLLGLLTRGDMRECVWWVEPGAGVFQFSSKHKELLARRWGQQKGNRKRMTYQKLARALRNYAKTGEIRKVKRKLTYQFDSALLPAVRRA
Sequence of ELF1 (P32519 whole entry): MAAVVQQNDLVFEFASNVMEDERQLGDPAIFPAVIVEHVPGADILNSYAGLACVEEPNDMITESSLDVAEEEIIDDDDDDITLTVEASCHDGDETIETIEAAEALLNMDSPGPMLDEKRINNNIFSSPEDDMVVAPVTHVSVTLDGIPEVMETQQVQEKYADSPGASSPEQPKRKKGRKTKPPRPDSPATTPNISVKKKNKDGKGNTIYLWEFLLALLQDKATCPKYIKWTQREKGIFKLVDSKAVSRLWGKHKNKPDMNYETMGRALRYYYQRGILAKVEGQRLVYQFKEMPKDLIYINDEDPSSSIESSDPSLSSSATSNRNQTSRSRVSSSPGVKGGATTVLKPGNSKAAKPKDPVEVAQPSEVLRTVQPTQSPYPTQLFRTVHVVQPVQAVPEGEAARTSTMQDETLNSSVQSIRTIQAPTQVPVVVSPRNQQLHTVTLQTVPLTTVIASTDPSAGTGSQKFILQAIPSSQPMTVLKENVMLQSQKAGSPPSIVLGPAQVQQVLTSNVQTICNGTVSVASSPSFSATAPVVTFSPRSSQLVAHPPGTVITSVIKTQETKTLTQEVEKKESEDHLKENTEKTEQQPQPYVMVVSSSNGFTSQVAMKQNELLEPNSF

Consider CGTTTG, for which the binding signal with ELK1 is 1.03 fold enrichment (6-mer frequency, TF over GST control); with GABPA it was 1.03 fold enrichment (6-mer frequency, TF over GST control); with SPIB it was 1.06 fold enrichment (6-mer frequency, TF over GST control); in the assay with ETV5, 1.01 fold enrichment (6-mer frequency, TF over GST control); with ELK4, 1.07 fold enrichment (6-mer frequency, TF over GST control); with ETV2, 1.16 fold enrichment (6-mer frequency, TF over GST control). For the same sequence, the binding signal was 1.02 fold enrichment (6-mer frequency, TF over GST control) with ELF3; 1.06 fold enrichment (6-mer frequency, TF over GST control) with ETV1; 1 fold enrichment (6-mer frequency, TF over GST control) in the assay with ETV3L; 1.06 fold enrichment (6-mer frequency, TF over GST control) in the assay with ETS2; 1.21 fold enrichment (6-mer frequency, TF over GST control) with ETV7; 1.08 fold enrichment (6-mer frequency, TF over GST control) in the assay with ETV3. For the same sequence, in the assay with ETV6, the binding signal was 1.01 fold enrichment (6-mer frequency, TF over GST control).
In the case of TCGTCC, the binding signal with ELK1 was 1.1 fold enrichment (6-mer frequency, TF over GST control); with GABPA, 1.05 fold enrichment (6-mer frequency, TF over GST control); in the assay with ELF1, 1.03 fold enrichment (6-mer frequency, TF over GST control); with EHF, 1 fold enrichment (6-mer frequency, TF over GST control); with SPI1 it was 1.03 fold enrichment (6-mer frequency, TF over GST control); with SPIB, 1.06 fold enrichment (6-mer frequency, TF over GST control). The binding signal with FEV was 1 fold enrichment (6-mer frequency, TF over GST control); in the assay with ETV5, 1.01 fold enrichment (6-mer frequency, TF over GST control); with ELK4 it was 1.15 fold enrichment (6-mer frequency, TF over GST control); in the assay with ELF3, 1.08 fold enrichment (6-mer frequency, TF over GST control); in the assay with ETV1, 1.06 fold enrichment (6-mer frequency, TF over GST control); in the assay with ETV7, 1.08 fold enrichment (6-mer frequency, TF over GST control). In addition, the binding signal with ETV3 was 1.04 fold enrichment (6-mer frequency, TF over GST control); with ETV6 it was 1.08 fold enrichment (6-mer frequency, TF over GST control).

Source of the values: publication PMC7862700, “An all-to-all approach to the identification of sequence-specific readers for epigenetic DNA modifications on cytosine”.
